From PubChem BioAssay AID1852 (Sanford-Burnham Center for Chemical Genomics, 2009)
Hit rate of the full screen: of about 2,500 compounds, about 1,100 (44%) were called active.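 The calls were made as follows: active = inhibition above 50% at 4 µM in the single-point screen; inactive = inhibition of 50% or less.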 The set was probably picked from earlier hits. This is one part of the list.

assay: TNF-a-driven NF-kB reporter inhibitors, primary screen, selectivity assay for NOD1/NOD2 signaling inhibitor project, cell-based, HEK293T NF-kB-Luc, luminescence (AID 1852); conditions: TNF-a induced, 14 h, at 4 µM, active compounds read high

inhibition, inactive:
Cn1nnnc1Sc1ncnc2scc(-c3ccccc3)c12 22.8%
COc1ccccc1NC(=O)CSc1nnc(Cc2cccn2C)n1-c1ccc(F)cc1 -5.9%
O=C(c1cc(COc2c(F)cccc2F)on1)N1CCC(c2ccncc2)CC1 41.3%
CCC(NC(=O)c1ccc2nc(Cc3ccc(OC)cc3)oc2c1)c1ccncc1 (stereo not given) 34%
Cc1ccc(C)c(N2CCN(C(=S)Nc3ccc4nc(N5CCOCC5)cc(C)c4c3)CC2)c1 45.9%
Cc1cc(-c2n[nH]c(=S)n2/N=C/C(Br)=C/c2ccccc2)n[nH]1 23.7%
CCN(CC(=O)Nc1ccc([N+](=O)[O-])cc1OC)c1ccccc1 -39%
Cc1ccc(-c2nn(-c3ccccc3)cc2NC(=O)CCl)cc1 -28.6%
Cc1nc([N+](=O)[O-])c(Sc2nc3ccc([N+](=O)[O-])cc3[nH]2)n1Cc1ccccc1 38%
O=C(O)CCn1cc(/C=C/C(=O)c2ccc(Cl)cc2)c(-c2cccc(Br)c2)n1 -4.4%
O=S(=O)(Nc1nc2ccccc2[nH]1)c1ccccc1 34.8%
CCCCNC(=S)Nc1ccc(C(F)(F)F)cc1 -47.5%
Cn1c2ccccc2c(=O)c2c(=O)n(C3CCCCC3)c(-c3cccs3)nc21 23.4%
Cc1ccc(NS(=O)(=O)c2cc(NC(=O)c3ccc4c(c3)NC(=O)CS4)ccc2Cl)c(C)c1 -2.2%
CCOc1ccc(-c2csc(/C(C#N)=C\c3ccc(O)c([N+](=O)[O-])c3)n2)cc1 0.4%
Cc1ccc(OCCCCn2cnc3ccccc32)cc1 26.7%
COc1ccc(-c2cn[nH]c2-c2ccc(OCc3ccccc3)cc2O)cc1 32.2%
CNC(=S)N(CCc1c(C)[nH]c2ccc(Cl)cc12)Cc1cc(OC)c(OC)c(OC)c1 36.1%
O=C1NC(=S)S/C1=C\c1cc2ccccc2nc1N1CCCCC1 42%
O=C(Nc1cccc(NC(=O)c2ccc(-c3cccc(Br)c3)o2)c1)c1ccco1 -15.4%
CC(C)c1ccc(-c2nnn(CCC(=O)O)n2)cc1 49.4%
Cc1cc(C(=O)Nc2ccccc2C(=O)O)ccc1NC(=O)COc1ccccc1Cl -11.7%
Oc1[nH]c2ccccc2c1N=Nc1nc(Nc2ccccc2)nc(N2CCOCC2)n1 12.6%
C=C(C(=O)c1ccccc1)C(CC(=O)c1ccccc1)c1ccccc1 (stereo not given) -23.3%
Cc1nc(Sc2ccc(Br)cc2)c(C#N)c(C)c1[N+](=O)[O-] -8.7%
Nc1ccc(S(=O)(=O)Nc2nccc(/C=C/c3ccc(Cl)cc3Cl)n2)cc1 4%
Cc1cc(Cl)c(S(=O)(=O)N2CCSCC2)cc1OCC(=O)NC1CCCCC1 44.2%
O=C(CN1CCN(CCC(=O)Nc2ccccc2F)CC1)Nc1ccc(Cl)cc1 2%
Cc1noc2ncnc(Oc3ccc(Cl)cc3Cl)c12 -0.2%
C=CCN(C(=O)CCc1ccccc1OC)c1nc(-c2ccc(S(C)(=O)=O)cc2)cs1 -10.1%
Cc1ccc(NC(=O)COc2ccc(/C=C3/SC(=Nc4ccccc4)N(Cc4cccnc4)C3=O)cc2)cc1 14.5%
COc1ccc(-c2cn[nH]c2-c2ccc(OCc3ccccc3F)cc2O)cc1OC -1.5%
Oc1c(CN2CCN(c3ccccn3)CC2)cc(Cl)c2cccnc12 20.4%
CSc1ncc(C(=O)Nc2cccc(S(N)(=O)=O)c2)n1-c1ccccc1 8.6%
Cc1ccc2oc(/N=C(\N)NC(=O)C(C)(C)C)nc2c1 40.4%
COc1cc(/C=C2\C(=N)N3N=C(S(C)(=O)=O)SC3=NC2=O)ccc1OCCOc1ccc(C)cc1 -39.5%
C/C(Cn1nnc([N+](=O)[O-])n1)=N\NC(=O)c1ccc(Cl)c(Cl)c1 31.3%
Cc1ccc(CN2CCN(C(=O)c3cccc4ccccc34)CC2)cc1 12.3%
Cc1ccc(Nc2nc(N)nc(CCl)n2)c(C)c1 25.1%
Cc1nc([N+](=O)[O-])c(Sc2nc3ccccc3[nH]2)n1Cc1ccccc1 36.1%
CC1CCc2c(sc(NC(=O)c3cccs3)c2C(=O)O)C1 (stereo not given) -35.7%
COCCC1CCCCN1C(=O)c1cc(COc2ccc(-n3cncn3)cc2)on1 (stereo not given) 15.4%
O=C(O)CCSc1ncnc2sc(-c3ccccc3)cc12 43.8%
Cc1cc(/C=N/Nc2nc(N)ncc2[N+](=O)[O-])c(C)n1-c1ccccc1F 26.6%
CC[C@@H](C)[C@H](NC(=O)OC(C)(C)C)c1nnc(S(=O)(=O)Cc2cc(C)ccc2C)o1 38.2%
O=C(O)CCC(=O)Nc1cccc(-c2csc(-c3ccccc3)n2)c1 41.9%
Cc1ccccc1Cn1c(C)nc2ccccc21 32%

inhibition, active:
COc1ccc(NC(=O)Cn2nnc(-c3ccccc3NS(=O)(=O)c3ccc(OC)cc3)n2)cc1 70.7%
O=C(c1nnsc1S(=O)(=O)c1ccc(Cl)cc1)N1CCOCC1 52%
COc1ccc(C(=O)Nc2ccc(-c3ccc(C)o3)cc2)cc1S(=O)(=O)N1CCOCC1 66.1%
O=c1cc(-c2ccccc2Cl)oc2c([N+](=O)[O-])c(O)cc(O)c12 105%
S=c1[nH]nc(C2CCCCC2)n1/N=C/c1ccncc1 82.9%
Cc1c(C(=O)N/N=C/c2c(O)ccc3ccccc23)nnn1-c1nonc1N 89%
CCOC(=O)c1c(N2C(=O)Nc3cc(Cl)c(Cl)cc3N2O)sc2c1CCCCC2 75.5%
O=C(N/N=C\c1c(O)ccc2ccccc12)c1cncc(Br)c1 54.9%
CCC1CCCCN1S(=O)(=O)c1ccc(C(=O)Nc2nnc(-c3ccccc3Cl)o2)cc1 (stereo not given) 70.3%
O=C(Nc1nc2ccc([N+](=O)[O-])cc2s1)c1ccc(S(=O)(=O)N2CCCc3ccccc32)cc1 68.8%
Cc1ccc(C)c(N2CCN(C(=O)CCCCCn3c(=S)[nH]c4ccc(N5CCOCC5)cc4c3=O)CC2)c1 96.5%
COc1cccc(N2CCN(c3ncnc4c3[nH]c3ccccc34)CC2C)c1 (stereo not given) 106%
Cc1ccc(NC(=S)N/N=C/c2ccc([N+](=O)[O-])s2)cc1 100%
O=C(N/N=C/c1ccc([N+](=O)[O-])o1)c1ccccc1NS(=O)(=O)c1cccs1 61.1%
Cc1ccc(N(C(=O)CCl)C(C(=O)NC2CCCCC2)c2cccnc2)cc1C (stereo not given) 79.9%
Cc1cccc(N(Cc2cc(=O)[nH]c3ccccc23)C(=O)CCl)c1 78.4%
CC(=O)NC(c1ccc2ccccc2c1)c1ccc2cccnc2c1O (stereo not given) 75.2%
CC(C)c1ccc(S(=O)(=O)/N=C2\C=C(NS(=O)(=O)c3ccccc3)C(=O)c3ccccc32)cc1 103%
CCCCn1c(SCC(=O)Nc2nnc(C(C)C)s2)nc2c1c(=O)n(C)c(=O)n2C 54.3%
CC(C)Cn1c(N)c(C(=O)CSc2ccc3c(c2)OCCO3)c(=O)n(C)c1=O 82.1%
COc1ccc(-c2csc(NC(=O)c3ccccc3NS(=O)(=O)c3ccc(C)cc3)n2)cc1 80.3%
Cc1ccc(NC(=O)C2=C(c3ccccc3)S(=O)(=O)CCS2(=O)=O)cc1 65%
CCOC(=O)c1sc(NC(=O)c2cc(-c3ccccc3)nc3ccccc23)c(C#N)c1C 80.3%
Fc1ccc(NC(=S)Nc2nccs2)cc1 73.6%
Cc1cccc(CSc2cccc3cccnc23)c1 104%
O=C(N/N=C/c1c(O)ccc2ccccc12)c1ccc(CO)nc1 96.6%
CCN1/C(=C\c2ccc3cc(C)ccc3[n+]2CC)Sc2cc(C)c(C)cc21 65.4%
Cc1ccc(NC(=O)CCC(=O)N/N=C/c2ccccc2O)cc1 58.1%
COc1cc(/C=N/NC(=O)c2cc(-c3ccc4c(c3)OCO4)n[nH]2)ccc1O 55.4%
c1ccc(CNc2ncnc3ccccc23)cc1 65.6%
O=C(N/N=C1/C(=O)c2cccc3cccc1c23)c1ccc(Cl)cc1 81%
CCN1/C(=C\c2ccc3ccccc3[n+]2CC)Sc2cc(C)ccc21 55.6%
CC(C)CC(=O)/C(=C\c1ccc(Cl)cc1Cl)n1cncn1 64.5%
O=S(=O)(Nc1cccc2ncccc12)c1cccs1 98.1%
N=C1SCC(=O)N1c1ncc(Cc2ccc(F)cc2)s1 109%
COc1ccc(-c2n(Cc3ccccc3)c3ccccc3[n+]2Cc2ccccc2)cc1 53.1%
Cc1cc(C(=O)N/N=C/c2cc(Br)ccc2OC(=O)c2ccccc2)n[nH]1 91.1%
CCCCCCCC[n+]1cccc2c3ccccc3ccc21 83.6%
COc1cc(OC)cc(-c2nnc(NC(=O)c3ccc4c(c3)OCCO4)o2)c1 105%
O=C(O)CCSc1nnc(-c2ccc3c(c2)OCO3)o1 64.7%
Cc1nn(-c2cc(C(F)(F)F)ccc2Cl)c2nc(C(Cl)(Cl)Cl)[nH]c(=O)c12 71.3%
O=C(Nc1ccncc1)c1c(F)cccc1F 59.3%
N=C1S/C(=C\c2ccc(-c3cccc(Cl)c3)o2)C(=O)N1c1nccs1 108%
Cc1nn(Cc2ccc(Cl)cc2)c(C)c1NC(=O)c1noc2c1CCc1ccccc1-2 105%
O=[N+]([O-])c1ccc(Oc2ccc(F)cc2Br)c2ccncc12 66.6%
C=CC[n+]1c(-c2ccc(C)cc2)csc1Nc1ccc(NC(C)=O)cc1 99.4%
COc1cccc(C(=O)N/N=C(/c2ccccc2)c2ccccn2)c1 62.2%
CC(=O)n1cc(N(C(=O)CCl)c2ccc(C)cc2)c2ccccc21 53.1%
